Data on six sequences can be found in article PMC7862700, “An all-to-all approach to the identification of sequence-specific readers for epigenetic DNA modifications on cytosine”.

Holding throughout (assay): DAPPL (digital affinity profiling via proximity ligation, sequencing); 10 mM Tris-HCl pH 7.5, 50 mM NaCl, 1 mM DTT, 4% glycerol, room temperature, 30 min; GST-TFs on glutathione beads, 16-mer random dsDNA library, 0.1% formaldehyde crosslink after washing; high values mean tight binding
Common to all, as to conditions: protein: recombinant; tags: N-terminal GST; dsDNA, one strand shown

One experiment concerns the target T1, ELK1 (Homo sapiens, UniProt P19419 1-428).
T1 sequence: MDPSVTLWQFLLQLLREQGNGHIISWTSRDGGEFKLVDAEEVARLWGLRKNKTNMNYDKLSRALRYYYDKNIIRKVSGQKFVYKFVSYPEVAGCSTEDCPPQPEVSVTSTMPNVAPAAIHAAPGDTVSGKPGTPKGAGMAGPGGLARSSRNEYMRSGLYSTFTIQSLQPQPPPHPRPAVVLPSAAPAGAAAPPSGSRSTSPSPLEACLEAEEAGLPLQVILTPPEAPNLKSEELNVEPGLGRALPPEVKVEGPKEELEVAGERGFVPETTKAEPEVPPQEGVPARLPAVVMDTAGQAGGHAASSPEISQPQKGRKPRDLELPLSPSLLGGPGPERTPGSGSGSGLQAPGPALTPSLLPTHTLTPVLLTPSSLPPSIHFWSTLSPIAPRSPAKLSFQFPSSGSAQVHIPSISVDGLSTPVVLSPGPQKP
An outline of the steps: (§1)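 Binding signal is defined as a hexamer's read frequency for one factor over its frequency for the tag-only sample. To obtain reads, GST-fused human transcription factors were expressed in yeast, captured on glutathione beads, barcoded with DNA and pooled with that sample. Pools met 200 nmole of a 16-mer random double-stranded DNA library in Tris/NaCl/DTT/glycerol buffer for 30 min at room temperature before washing, 0.1% formaldehyde crosslinking, proximity ligation (BsaI/T4 ligase, 1 h, 37 °C), PCR and Illumina NextSeq500 sequencing.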

Another experiment has as its target T2, GABPA (Homo sapiens, UniProt Q06546 1-454).
T2 sequence: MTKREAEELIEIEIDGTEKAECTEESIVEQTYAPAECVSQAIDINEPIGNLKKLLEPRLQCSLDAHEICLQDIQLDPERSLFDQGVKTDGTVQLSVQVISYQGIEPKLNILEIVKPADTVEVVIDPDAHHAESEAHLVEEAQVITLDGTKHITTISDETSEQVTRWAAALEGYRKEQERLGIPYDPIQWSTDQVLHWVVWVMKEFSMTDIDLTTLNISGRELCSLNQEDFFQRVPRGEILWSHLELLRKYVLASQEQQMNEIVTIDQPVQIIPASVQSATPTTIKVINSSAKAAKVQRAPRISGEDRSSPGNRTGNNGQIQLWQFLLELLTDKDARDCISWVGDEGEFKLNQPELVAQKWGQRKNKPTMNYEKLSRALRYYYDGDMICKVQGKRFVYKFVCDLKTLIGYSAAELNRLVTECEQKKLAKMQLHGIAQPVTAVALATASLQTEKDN
The procedure, abridged:
as §1

The next experiment addresses ELF1 (Homo sapiens, UniProt P32519 1-619). The procedure, abridged: as §1
Another experiment addresses T3, EHF (Homo sapiens, UniProt Q9NZC4 1-300).
T3 sequence: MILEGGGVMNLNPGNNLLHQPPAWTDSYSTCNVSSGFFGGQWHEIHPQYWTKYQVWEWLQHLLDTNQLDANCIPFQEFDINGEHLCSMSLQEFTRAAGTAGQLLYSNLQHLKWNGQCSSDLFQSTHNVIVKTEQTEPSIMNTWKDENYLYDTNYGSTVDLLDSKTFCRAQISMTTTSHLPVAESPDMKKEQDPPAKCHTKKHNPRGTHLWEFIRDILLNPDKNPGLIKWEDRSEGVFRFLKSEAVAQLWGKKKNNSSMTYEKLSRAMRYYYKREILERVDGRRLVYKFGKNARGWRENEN
The procedure, abridged:
as §1

In another experiment the target is T4, ELK3 (Homo sapiens, UniProt P41970 1-407).
T4 sequence: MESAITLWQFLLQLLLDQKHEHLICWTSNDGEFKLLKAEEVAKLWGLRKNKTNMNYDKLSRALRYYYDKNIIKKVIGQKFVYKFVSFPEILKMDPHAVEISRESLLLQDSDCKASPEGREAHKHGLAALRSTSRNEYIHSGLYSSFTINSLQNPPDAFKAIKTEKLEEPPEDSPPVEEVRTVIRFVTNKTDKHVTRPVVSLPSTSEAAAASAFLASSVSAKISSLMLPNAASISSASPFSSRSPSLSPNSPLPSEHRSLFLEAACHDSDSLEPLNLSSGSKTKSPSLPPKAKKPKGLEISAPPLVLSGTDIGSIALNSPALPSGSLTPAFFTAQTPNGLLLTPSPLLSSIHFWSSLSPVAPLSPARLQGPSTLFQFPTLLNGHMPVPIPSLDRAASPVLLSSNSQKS
The procedure, abridged: as §1

The target in another experiment is T5, FEV (Homo sapiens, UniProt Q99581 1-238).
T5 sequence: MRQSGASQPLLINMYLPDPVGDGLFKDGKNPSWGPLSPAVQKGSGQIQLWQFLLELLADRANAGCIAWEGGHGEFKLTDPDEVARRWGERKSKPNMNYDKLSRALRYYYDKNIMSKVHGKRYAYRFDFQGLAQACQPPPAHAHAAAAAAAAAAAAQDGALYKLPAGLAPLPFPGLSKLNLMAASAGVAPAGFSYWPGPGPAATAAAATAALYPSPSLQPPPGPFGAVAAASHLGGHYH
An outline of the steps: as §1

The next experiment has as its target T6, SPIC (Homo sapiens, UniProt Q8N5J4 1-248).
T6 sequence: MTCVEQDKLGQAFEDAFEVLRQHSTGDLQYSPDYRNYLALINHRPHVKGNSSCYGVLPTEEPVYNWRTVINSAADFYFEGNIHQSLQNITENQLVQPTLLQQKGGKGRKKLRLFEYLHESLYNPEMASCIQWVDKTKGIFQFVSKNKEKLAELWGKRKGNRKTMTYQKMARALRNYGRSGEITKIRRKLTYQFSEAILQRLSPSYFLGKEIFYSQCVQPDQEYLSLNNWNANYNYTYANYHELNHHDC
The procedure, abridged:
as §1

Another experiment deals with ELF4 (Homo sapiens, UniProt Q99607 1-663). The procedure, abridged:
as §1

The next experiment has as its target T7, ELK4 (Homo sapiens, UniProt P28324-2 1-405).
T7 sequence: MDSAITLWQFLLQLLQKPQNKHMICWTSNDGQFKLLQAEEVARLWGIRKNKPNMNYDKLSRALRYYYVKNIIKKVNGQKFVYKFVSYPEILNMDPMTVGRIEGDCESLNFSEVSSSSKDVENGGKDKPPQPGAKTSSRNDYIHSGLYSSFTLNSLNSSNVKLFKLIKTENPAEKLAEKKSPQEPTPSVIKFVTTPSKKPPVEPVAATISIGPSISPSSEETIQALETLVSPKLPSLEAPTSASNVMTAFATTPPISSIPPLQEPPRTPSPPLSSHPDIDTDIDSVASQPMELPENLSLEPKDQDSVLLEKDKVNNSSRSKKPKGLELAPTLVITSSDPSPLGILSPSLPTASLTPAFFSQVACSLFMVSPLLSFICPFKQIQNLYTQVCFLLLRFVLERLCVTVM
The procedure, abridged: as §1

The next experiment addresses T8, ETV2 (Homo sapiens, UniProt O00321 1-342).
T8 sequence: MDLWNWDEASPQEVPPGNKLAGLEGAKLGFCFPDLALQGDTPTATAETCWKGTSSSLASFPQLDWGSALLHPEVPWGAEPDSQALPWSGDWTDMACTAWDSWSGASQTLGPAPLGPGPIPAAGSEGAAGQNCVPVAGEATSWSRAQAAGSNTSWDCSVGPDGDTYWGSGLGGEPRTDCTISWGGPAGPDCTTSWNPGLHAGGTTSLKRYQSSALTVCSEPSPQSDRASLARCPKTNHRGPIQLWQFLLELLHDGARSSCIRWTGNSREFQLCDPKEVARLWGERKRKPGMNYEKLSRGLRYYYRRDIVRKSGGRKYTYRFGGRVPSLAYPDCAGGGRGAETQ
The procedure, abridged:
as §1

In another experiment the target is T9, ETV3L (Homo sapiens, UniProt Q6ZN32 1-361).
T9 sequence: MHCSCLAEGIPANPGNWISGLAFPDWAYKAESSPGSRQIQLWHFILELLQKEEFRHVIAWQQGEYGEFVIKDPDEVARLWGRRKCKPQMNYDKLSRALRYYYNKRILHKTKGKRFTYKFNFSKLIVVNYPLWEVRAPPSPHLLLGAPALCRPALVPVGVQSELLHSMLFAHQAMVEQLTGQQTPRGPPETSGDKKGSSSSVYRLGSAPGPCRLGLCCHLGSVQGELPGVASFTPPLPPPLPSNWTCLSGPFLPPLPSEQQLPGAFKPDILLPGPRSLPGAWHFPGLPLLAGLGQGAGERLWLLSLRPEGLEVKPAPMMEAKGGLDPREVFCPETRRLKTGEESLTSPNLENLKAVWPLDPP
The procedure, abridged: as §1

For the next experiment, the target named is T10, SPDEF (Homo sapiens, UniProt O95238 1-335).
T10 sequence: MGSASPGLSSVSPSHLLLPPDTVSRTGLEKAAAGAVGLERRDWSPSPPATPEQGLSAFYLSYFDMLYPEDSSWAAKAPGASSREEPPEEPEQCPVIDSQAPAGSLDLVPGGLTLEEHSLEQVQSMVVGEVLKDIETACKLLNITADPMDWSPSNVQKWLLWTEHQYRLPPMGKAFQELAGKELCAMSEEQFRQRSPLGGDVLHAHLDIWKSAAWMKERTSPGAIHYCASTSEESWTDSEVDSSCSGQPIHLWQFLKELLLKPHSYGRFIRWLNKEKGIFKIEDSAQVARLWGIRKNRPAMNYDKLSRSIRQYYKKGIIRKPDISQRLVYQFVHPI
The procedure, abridged:
as §1

A further experiment deals with T11, ETV3 (Homo sapiens, UniProt P41162-2 1-143).
T11 sequence: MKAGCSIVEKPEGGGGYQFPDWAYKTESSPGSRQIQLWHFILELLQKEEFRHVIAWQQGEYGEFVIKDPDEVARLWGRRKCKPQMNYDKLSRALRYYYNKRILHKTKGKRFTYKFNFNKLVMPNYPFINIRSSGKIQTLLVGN
The procedure, abridged: as §1

The target of another experiment is SPIB (Homo sapiens, UniProt Q01892 1-262). The procedure, abridged: as §1
Sequence of SPIB (Q01892 whole entry): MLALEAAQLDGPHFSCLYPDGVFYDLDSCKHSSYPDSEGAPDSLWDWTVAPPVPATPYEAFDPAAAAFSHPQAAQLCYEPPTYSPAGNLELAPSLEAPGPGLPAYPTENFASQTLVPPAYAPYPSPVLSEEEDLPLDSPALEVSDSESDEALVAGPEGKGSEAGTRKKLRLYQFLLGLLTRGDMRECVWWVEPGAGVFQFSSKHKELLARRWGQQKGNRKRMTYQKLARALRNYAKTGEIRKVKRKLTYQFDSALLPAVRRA
In another experiment the target is T12, ELF3 (Homo sapiens, UniProt P78545 1-371).
T12 sequence: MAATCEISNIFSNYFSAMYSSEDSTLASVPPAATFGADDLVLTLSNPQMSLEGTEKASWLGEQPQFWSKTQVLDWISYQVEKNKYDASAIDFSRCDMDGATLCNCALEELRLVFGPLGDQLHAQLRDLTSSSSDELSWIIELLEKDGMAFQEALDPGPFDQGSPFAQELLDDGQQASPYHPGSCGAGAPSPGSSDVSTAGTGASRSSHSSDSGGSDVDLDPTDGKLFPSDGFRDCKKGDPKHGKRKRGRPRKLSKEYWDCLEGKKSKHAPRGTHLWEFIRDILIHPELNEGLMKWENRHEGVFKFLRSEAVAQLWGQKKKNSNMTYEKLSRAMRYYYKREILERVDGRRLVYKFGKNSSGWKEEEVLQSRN
The procedure, abridged:
as §1

The target of another experiment is T13, ETS2 (Homo sapiens, UniProt P15036 1-469).
T13 sequence: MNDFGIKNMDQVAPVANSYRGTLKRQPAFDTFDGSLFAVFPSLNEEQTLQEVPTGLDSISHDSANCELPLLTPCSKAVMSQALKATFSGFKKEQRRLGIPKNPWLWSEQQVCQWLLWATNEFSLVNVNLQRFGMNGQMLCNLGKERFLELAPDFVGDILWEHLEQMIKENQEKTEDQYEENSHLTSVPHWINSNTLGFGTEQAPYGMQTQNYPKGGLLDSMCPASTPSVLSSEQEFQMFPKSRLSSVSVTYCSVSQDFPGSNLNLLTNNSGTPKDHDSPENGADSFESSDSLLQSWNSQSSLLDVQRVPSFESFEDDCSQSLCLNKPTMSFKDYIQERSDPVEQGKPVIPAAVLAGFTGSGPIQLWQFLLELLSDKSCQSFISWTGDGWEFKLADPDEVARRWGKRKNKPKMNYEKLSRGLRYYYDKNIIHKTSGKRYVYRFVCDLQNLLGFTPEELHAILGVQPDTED
An outline of the steps:
as §1

Sequence of ELF4 (Q99607 whole entry): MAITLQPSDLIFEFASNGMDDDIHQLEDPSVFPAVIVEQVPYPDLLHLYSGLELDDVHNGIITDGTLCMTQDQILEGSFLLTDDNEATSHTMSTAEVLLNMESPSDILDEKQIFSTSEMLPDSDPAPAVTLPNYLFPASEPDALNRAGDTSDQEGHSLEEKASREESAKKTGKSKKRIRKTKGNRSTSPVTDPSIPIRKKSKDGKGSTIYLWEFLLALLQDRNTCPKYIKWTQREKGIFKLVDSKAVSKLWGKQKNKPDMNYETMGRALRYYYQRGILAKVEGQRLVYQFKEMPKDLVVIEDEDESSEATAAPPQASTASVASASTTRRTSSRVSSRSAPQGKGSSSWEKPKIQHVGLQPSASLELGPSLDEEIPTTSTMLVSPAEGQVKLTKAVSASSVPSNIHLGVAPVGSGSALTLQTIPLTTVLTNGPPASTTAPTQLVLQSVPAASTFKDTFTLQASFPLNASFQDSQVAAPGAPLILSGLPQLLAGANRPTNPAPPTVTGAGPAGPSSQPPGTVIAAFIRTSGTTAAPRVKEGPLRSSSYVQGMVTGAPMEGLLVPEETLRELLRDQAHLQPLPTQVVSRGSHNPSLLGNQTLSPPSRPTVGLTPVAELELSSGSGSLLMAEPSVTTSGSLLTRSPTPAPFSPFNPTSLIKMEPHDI
Sequence of ELF1 (P32519 whole entry): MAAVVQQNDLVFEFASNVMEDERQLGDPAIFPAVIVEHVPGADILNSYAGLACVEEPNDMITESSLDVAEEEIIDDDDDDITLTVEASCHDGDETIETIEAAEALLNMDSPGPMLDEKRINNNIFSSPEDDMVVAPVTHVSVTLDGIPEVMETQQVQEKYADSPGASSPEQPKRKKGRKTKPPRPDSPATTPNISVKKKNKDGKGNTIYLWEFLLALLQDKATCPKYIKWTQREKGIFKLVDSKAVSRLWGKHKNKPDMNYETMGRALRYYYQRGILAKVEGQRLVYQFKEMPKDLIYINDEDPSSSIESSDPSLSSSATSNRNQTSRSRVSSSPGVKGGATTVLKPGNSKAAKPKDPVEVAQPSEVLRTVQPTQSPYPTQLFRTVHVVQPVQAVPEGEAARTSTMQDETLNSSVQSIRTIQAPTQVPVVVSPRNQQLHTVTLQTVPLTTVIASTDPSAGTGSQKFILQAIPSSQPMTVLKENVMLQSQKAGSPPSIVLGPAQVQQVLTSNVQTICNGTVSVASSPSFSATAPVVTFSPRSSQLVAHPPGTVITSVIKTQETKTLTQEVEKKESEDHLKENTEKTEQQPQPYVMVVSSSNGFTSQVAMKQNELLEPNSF

Consider ACGCGC, for which the binding signal is 1.12 fold enrichment (6-mer frequency, TF over GST control) in the experiment with ELK1; 1.07 fold enrichment (6-mer frequency, TF over GST control) with GABPA; 1.05 fold enrichment (6-mer frequency, TF over GST control) in the experiment with ELF1; 1.07 fold enrichment (6-mer frequency, TF over GST control) with EHF; 1.04 fold enrichment (6-mer frequency, TF over GST control) in the experiment with ELK3; 1.04 fold enrichment (6-mer frequency, TF over GST control) with FEV. The binding signal with SPIC is 1.05 fold enrichment (6-mer frequency, TF over GST control); with ELF4 it was 1.06 fold enrichment (6-mer frequency, TF over GST control); in the experiment with ELK4, 1.02 fold enrichment (6-mer frequency, TF over GST control); with ETV2, 1.08 fold enrichment (6-mer frequency, TF over GST control); in the experiment with ETV3L, 1.09 fold enrichment (6-mer frequency, TF over GST control); with SPDEF, 1.06 fold enrichment (6-mer frequency, TF over GST control). Also, the binding signal with ETV3 is 1.09 fold enrichment (6-mer frequency, TF over GST control).

For CTGGCG, in the experiment with SPIC, the binding signal is 1.09 fold enrichment (6-mer frequency, TF over GST control).

As for GTGCTG, in the experiment with SPIC, the binding signal is 1.05 fold enrichment (6-mer frequency, TF over GST control).

As for GGGCAT, in the experiment with SPIC, the binding signal was 1 fold enrichment (6-mer frequency, TF over GST control).

Turning to CAATCG, the binding signal with SPIC was 1.03 fold enrichment (6-mer frequency, TF over GST control).

As for GTATGA, the binding signal in the experiment with SPIB is 1.05 fold enrichment (6-mer frequency, TF over GST control); in the experiment with SPIC, 1.09 fold enrichment (6-mer frequency, TF over GST control); with ELF4, 1.03 fold enrichment (6-mer frequency, TF over GST control); in the experiment with ELK4 it was 1.01 fold enrichment (6-mer frequency, TF over GST control); with ELF3, 1.02 fold enrichment (6-mer frequency, TF over GST control); with ETS2, 1.01 fold enrichment (6-mer frequency, TF over GST control). Besides, in the experiment with ETV3, the binding signal was 1.02 fold enrichment (6-mer frequency, TF over GST control).
